Counter-ions that a name gives are not always drawn. ± gives the standard deviation or the standard deviation of the averaged measurements.

Conditions in all cases: 25 µM; exposure: 24-48 hpf
Experiment [1] concerns Danio rerio Tg(wt1b:EGFP) embryo, pronephros. Description: glomerular separation, fold change vs DMSO control; higher = glomeruli further apart (abnormal). In short, it runs like this:
(§1)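 Dechorionated Tg(wt1b:EGFP) zebrafish embryos were treated with 25 μM compound in 0.5% DMSO, in HEPES-buffered E3 with 0.003% PTU, from 24 to 48 hpf at 28.5°C. On maximum projections of dorsal pronephros images, 16 hand-placed reference points in Fiji gave distances and angles, and values more than 2 SD from the feature mean were left out. Results are fold changes over the mean of same-day DMSO-treated embryos.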

Experiment [2] has the same test system. The experiment can be described thus: glomerular width (mean of left and right), fold change vs DMSO control; higher = wider glomerulus. In short, it runs like this:
as §1

The test system is the same in experiment [3]. Description: fraction of imaged embryos annotated as normal kidney; higher = less nephrotoxic; extreme values may be limits of the assay. In short, it runs like this:
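Dechorionated Tg(wt1b:EGFP) zebrafish embryos were incubated with 25 μM compound in 0.5% DMSO, 5 mM HEPES-buffered E3 and 0.003% PTU from 24 to 48 hpf at 28.5°C. Pronephroi were then imaged by widefield fluorescence, and the fraction of embryos per treatment assigned by hand to the normal-kidney category is given.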

For experiment [4] the test system is unchanged. The experiment can be described thus: pronephric angle neck segment to proximal convoluted tubule (mean of left and right), fold change vs DMSO control; higher = larger pronephric angle. In short, it runs like this: as §1

On to `CC(=O)S[C@@H]1CC2=CC(=O)CC[C@]2(C)[C@H]2CC[C@@]3(C)[C@@H](CC[C@@]34CCC(=O)O4)[C@H]12` [Spironolactone], for which the glomerular separation in experiment [1] is 0.838 ± 0.13. The molecule further yielded a glomerular width in experiment [2] of 0.912 ± 0.011. For the same molecule, the “fraction of imaged embryos annotated as normal kidney” value (from here on “fraction of imaged embryos annotated”) in experiment [3] stood at 1. For the same molecule, in experiment [4], the “pronephric angle neck segment” value is 0.986 ± 0.036.
In turn, `Cc1ncc(CO)c(CO)c1O` [Pyridoxine hydrochloride] displayed a glomerular separation in experiment [1] of 0.838 ± 0.25. This molecule also came in with a glomerular width in experiment [2] of 1.04 ± 0.019. The “fraction of imaged embryos annotated” value in experiment [3] stood at 1. The “pronephric angle neck segment” value in experiment [4] is 1.06 ± 0.061.
Regarding `O=S(=O)(O)c1cc(O)ccc1O` [Ethamsylate], the glomerular separation in experiment [1] stood at 1.12 ± 0.45. The molecule also had a glomerular width in experiment [2] of 0.89 ± 0.079. Also, the “fraction of imaged embryos annotated” value in experiment [3] turned out to be 0.917. Moreover, the “pronephric angle neck segment” value in experiment [4] amounted to 0.9847 ± 0.0033.
For `CC(C(=O)O)c1ccc(C(=O)c2cccs2)cc1` (stereo not given) [Suprofen], in that order: 1.78 ± 0.63, 1.02 ± 0.14, 0.75 and 1.03 ± 0.081.
As for `CO[C@@]1(NC(=O)C(C(=O)O)c2ccc(O)cc2)C(=O)N2C(C(=O)O)=C(CSc3nnnn3C)CO[C@@H]21` (stereo not given in full) [Moxalactam disodium salt], the glomerular separation in experiment [1] is 0.871 ± 0.28. The glomerular width in experiment [2] is 1.04 ± 0.014. Further, the “fraction of imaged embryos annotated” value in experiment [3] was 0.917. The “pronephric angle neck segment” value in experiment [4] was found to be 0.984 ± 0.067.
In turn, `Cc1cn([C@H]2C[C@H](N=[N+]=[N-])[C@@H](CO)O2)c(=O)[nH]c1=O` [Zidovudine, AZT] gave a glomerular separation in experiment [1] of 1 ± 0.41. Besides, the glomerular width in experiment [2] stood at 1.06 ± 0.08. Moreover, in experiment [3], the “fraction of imaged embryos annotated” value was determined as 1. The “pronephric angle neck segment” value in experiment [4] is 0.991 ± 0.018.
`c1ccc2c(CC3=NCCN3)cccc2c1` [Naphazoline hydrochloride] returned a glomerular separation in experiment [1] of 1.17 ± 0.54. For the same molecule, the glomerular width in experiment [2] came to 1 ± 0.0079. Further, the “fraction of imaged embryos annotated” value in experiment [3] came to 1. In experiment [4], the “pronephric angle neck segment” value is 1.006 ± 0.0059.
In experiment [1], `NS(=O)(=O)c1cc2c(cc1Cl)N=CNS2(=O)=O` [Chlorothiazide] gave a glomerular separation of 0.855 ± 0.11. This molecule returned a glomerular width in experiment [2] of 1.07 ± 0.043. Besides, the “fraction of imaged embryos annotated” value in experiment [3] came to 0.75. Moreover, the “pronephric angle neck segment” value in experiment [4] worked out at 0.99 ± 0.057.
For `CCCN[C@H]1CCc2nc(N)sc2C1` [Pramipexole dihydrochloride], in that order: 0.857 ± 0.44, 1.03 ± 0.049, 0.833 and 1.01 ± 0.046.
For `CN(C)CCCN1c2ccccc2Sc2ccc(Cl)cc21` [Chlorpromazine hydrochloride], in that order: 0.83 ± 0.37, 1.01 ± 0.1, 0.833 and 0.974 ± 0.024.

The values above are taken from the supplement of paper PMC7366291.
